According to PubChem BioAssay (EPA / NIEHS):
Results filed as inconclusive are left out. Some structures have more than one record in an assay (separate samples or runs), and their calls can disagree. Activity calls are given as the source filed them. How the source made its calls, unless noted: active means hit-call score of the fitted dose curve at least 0.9, where 1 is the maximum; inactive means score below 0.9.

Columns and labels:
[1] = ATG_GAL4_TRANS: Attagene TRANS-FACTORIAL HepG2 Assay for GAL4 (Internal Marker) (AID 2282976; active means hit-call score of the fitted dose curve at least 0.9, where 1 is the maximum); conditions: HepG2 Attagene TRANS GAL4 internal marker reporter
In short: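 RT-PCR/capillary electrophoresis readout of reporter mRNA. HepG2, transient MRTU transfection (GAL4-UAS reporters), 24 h compound exposure. Background-control endpoint, positive direction vs DMSO baseline.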

[2] = target: Glucocorticoid receptor (Homo sapiens) (UniProt P04150); test: ATG_GR_TRANS: Attagene TRANS-FACTORIAL HepG2 Assay for human Glucocorticoid Receptor (GR) (AID 2282978; active means hit-call score of the fitted dose curve at least 0.9, where 1 is the maximum;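 further: activators score as hits since higher reporter transcript over DMSO is fitted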); conditions: HepG2 Attagene TRANS GR reporter, mRNA transcription
In short: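 Transient MRTU transfection of HepG2 (GAL4-UAS reporters, exogenous NR-GAL4 chimeras), 24 h dosing. Readout: reporter transcript via RT-PCR + capillary electrophoresis fluorescence. Positive direction vs DMSO baseline.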

[3] = target: Hepatocyte nuclear factor 4-alpha (Homo sapiens) (UniProt P41235); test: ATG_HNF4a_TRANS: Attagene TRANS-FACTORIAL HepG2 Assay for human Hepatocyte Nuclear Factor 4 alpha (HNF4a) (AID 2282982; active means hit-call score of the fitted dose curve at least 0.9, where 1 is the maximum); conditions: HepG2 HNF4a transactivation reporter, mRNA readout
In short: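 Using HepG2 liver cells transfected with GAL4-UAS reporter units, chemical-induced mRNA increases were assessed after 24 hours. Fluorescent RT-PCR fragments were separated by capillary electrophoresis and compared with DMSO negative controls.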

[4] = ATG_M_06_TRANS: Attagene TRANS-FACTORIAL HepG2 Assay for M06 Transcription Factor (Internal Marker) (AID 2282983; active means hit-call score of the fitted dose curve at least 0.9, where 1 is the maximum); conditions: HepG2 Attagene TRANS M06 internal marker reporter
In short: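 Read-out: fluorescent reporter cDNA fragments resolved by capillary electrophoresis after RT-PCR and HpaI cut. Source cells were HepG2 carrying transfected multi-reporter GAL4 constructs, dosed 24 h. Increase over DMSO control analysed.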

[5] = ATG_M_32_TRANS: Attagene TRANS-FACTORIAL HepG2 Assay for M32 Transcription Factor (Internal Marker) (AID 2282984; active means hit-call score of the fitted dose curve at least 0.9, where 1 is the maximum;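 further: transcript level of a background control reporter unit measured by RT-PCR and capillary electrophoresis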); conditions: HepG2 Attagene TRANS M32 internal marker reporter
In short: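 Fluorescence-detected mRNA induction, HepG2 liver cells, 24 h after dosing. Multiple GAL4-UAS reporter units introduced by transient transfection; background-control endpoint analysed for gain of signal against DMSO.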

[6] = target: Nuclear receptor subfamily 4 group A member 2 (Homo sapiens) (UniProt P43354); test: ATG_NURR1_TRANS: Attagene TRANS-FACTORIAL HepG2 Assay for human Nuclear Receptor Related Protein 1 (NURR1) (AID 2282985; active means hit-call score of the fitted dose curve at least 0.9, where 1 is the maximum); conditions: HepG2 Attagene TRANS reporter, mRNA readout
In short: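 Chimeric NR-Gal4 proteins were expressed in human HepG2 cells bearing GAL4-UAS reporter units, and induced reporter mRNA was quantified 24 h post-dosing by RT-PCR and capillary electrophoresis.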

[7] = target: Transcriptional activator Myb (Homo sapiens) (UniProt P10242); test: ATG_Myb_CIS: Attagene CIS-FACTORIAL HepG2 Assay for human Myeloblastosis (Myb) Proto-Oncogene Transcription Factor (AID 2282986); conditions: HepG2 Attagene CIS-FACTORIAL Myb reporter transcription; actives raise or lower the signal
In short: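 HepG2, transient MRTU transfection (cis-element promoters, endogenous TF activity), 24 h compound exposure. Readout: reporter mRNA via RT-PCR, 6-FAM labeling, HpaI digest, capillary electrophoresis. Gain/loss fit vs DMSO.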

[8] = target: Nuclear respiratory factor 1 (Homo sapiens) (UniProt Q16656); test: ATG_NRF1_CIS: Attagene CIS-FACTORIAL HepG2 Assay for human Nuclear Respiratory Factor 1 (NRF1) Orphan Gene (AID 2282987); conditions: HepG2 NRF1 cis-element reporter, Attagene multiplex; actives raise or lower the signal
In short: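 Endogenous NRF1-driven reporter transcription measured in transiently transfected human HepG2 liver cells. Readout: reporter mRNA by RT-PCR and capillary electrophoresis with fluorescence detection, 24 h post-dosing. Gain or loss of signal fitted relative to DMSO baseline.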

[9] = ATG_NFI_CIS: Attagene CIS-FACTORIAL HepG2 Assay for human Nuclear Factor I (NFI) (AID 2282989); conditions: HepG2 cis-regulatory reporter, NFI response element transcription; actives raise or lower the signal
In short: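 Cells: human liver HepG2, transiently transfected with promoter-regulated reporter transcription units. Exposure 24 h. Detection: fluorescent RT-PCR products separated by capillary electrophoresis, normalised to DMSO negative control.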

[10] = target: Myc proto-oncogene protein (Homo sapiens) (UniProt P01106); test: ATG_Myc_CIS: Attagene CIS-FACTORIAL HepG2 Assay for human Myelocytomatosis (Myc) Proto-Oncogene Transcription Factor (AID 2282990); conditions: HepG2, Attagene cis-reporter transcription factor activity; actives raise or lower the signal
In short: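 Multiplexed cis-reporter transcription in HepG2 cells after 24 h chemical treatment. Reporter mRNA measured by RT-PCR and capillary electrophoresis fluorescence; activity fitted bidirectionally against DMSO control.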

[11] = ATG_NRF2_ARE_CIS: Attagene CIS-FACTORIAL HepG2 Assay for human Nuclear Factor Erythroid 2 Related Factor 2 (NFR2) response to Antioxidant Response Elements (ARE) (AID 2282992); conditions: HepG2 Attagene ARE/NRF2 reporter, transcription factor activity; actives raise or lower the signal
In short: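 Endogenous transcription factor activity in human liver HepG2 cells is tracked via a cis-element-driven reporter within a multiplexed set. mRNA induction is read by RT-PCR and capillary electrophoresis after 24 h, with DMSO as baseline.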

[12] = ATG_Oct_MLP_CIS: Attagene CIS-FACTORIAL HepG2 Assay for human Octamer-Binding Transcription Factor (Oct) (AID 2282993); conditions: HepG2 Attagene cis-factorial Oct reporter, mRNA; actives raise or lower the signal
In short: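 HepG2, transient MRTU transfection, cis promoter elements; 24 h dosing; RT-PCR/CE fluorescence read-out of reporter mRNA; fit both directions vs DMSO.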

[13] = BSK_3C_TissueFactor: BioMAP Diversity Plus: 3C Assay for Tissue Factor Biomarker Activity (AID 2282997); conditions: BioMAP 3C HUVEC, tissue factor biomarker readout; actives raise or lower the signal
In short: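 HUVEC, 3C system, 24 h post-dose; Tissue Factor by ELISA; bidirectional fit vs DMSO baseline.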

[14] = BSK_3C_VCAM1: BioMAP Diversity Plus: 3C Assay for Vascular cell adhesion molecule 1 (VCAM1) Biomarker Activity (AID 2282999); conditions: BioMAP 3C HUVEC, VCAM1 ELISA, cytokine-stimulated; actives raise or lower the signal
In short: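 Vascular primary endothelium (human umbilical vein) was exposed to chemicals and assayed 24 h later. VCAM-1 levels came from ELISA, with DMSO serving as baseline for bidirectional fitting.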

[15] = target: Bile acid receptor (Homo sapiens) (UniProt Q96RI1); test: ATG_FXR_TRANS: Attagene TRANS-FACTORIAL HepG2 Assay for Farnesoid X Receptor (FXR) (AID 2282979; active means hit-call score of the fitted dose curve at least 0.9, where 1 is the maximum;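 further: hits raise reporter mRNA above DMSO so AC50 marks FXR activation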); conditions: HepG2 Attagene TRANS FXR-GAL4 reporter transcription
In short: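 Read-out: fluorescent reporter transcripts quantified by capillary electrophoresis after RT-PCR of total RNA. Source cells were HepG2 transiently carrying chimeric NR-GAL4 plus GAL4-UAS reporter units, dosed 24 h. Activity fitted upward relative to DMSO baseline.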

[16] = target: Oxysterols receptor LXR-alpha (Homo sapiens) (UniProt Q13133); test: ATG_LXRa_TRANS: Attagene TRANS-FACTORIAL HepG2 Assay for human Liver X Receptor alpha (LXRa) (AID 2282980; active means hit-call score of the fitted dose curve at least 0.9, where 1 is the maximum); conditions: HepG2 Attagene TRANS reporter, LXRa transactivation
In short: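 Read-out: reporter transcript levels by RT-PCR plus capillary electrophoresis, fluorescence intensity. Transiently transfected HepG2, exogenous NR-GAL4 chimera, GAL4-UAS reporters; 24 h compound exposure. Activity = increase over DMSO negative control.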

[17] = target: Oxysterols receptor LXR-beta (Homo sapiens) (UniProt P55055); test: ATG_LXRb_TRANS: Attagene TRANS-FACTORIAL HepG2 Assay for human Liver X Receptor beta (LXRb) (AID 2282981; active means hit-call score of the fitted dose curve at least 0.9, where 1 is the maximum); conditions: HepG2 Attagene TRANS GAL4-LXRb reporter, mRNA
In short: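 Liver-derived HepG2 cells transfected with Gal4-responsive reporters were dosed for 24 h. Activation was scored as rise in reporter mRNA, by RT-PCR and capillary electrophoresis, above DMSO baseline.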

[18] = ATG_NF_kB_CIS: Attagene CIS-FACTORIAL HepG2 Assay for human Nuclear Factor Kappa B (NF-kB) (AID 2282991); conditions: HepG2 Attagene cis-factorial NF-kB reporter mRNA; actives raise or lower the signal
In short: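 Read-out: reporter transcript levels quantified by RT-PCR plus capillary electrophoresis of 6-FAM-labelled, HpaI-cut fragments. Transfected HepG2 cells, 24 h compound exposure, endogenous NF-kB-driven cis element; gain or loss scored versus DMSO.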

[19] = BSK_3C_uPAR: BioMAP Diversity Plus: 3C Assay for Urokinase-type plasminogen activator receptor (uPAR) Biomarker Activity (AID 2282998); conditions: BioMAP 3C HUVEC, uPAR biomarker ELISA; actives raise or lower the signal
In short: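 A multiplexed primary-cell system built on human umbilical vein endothelium was used, with chemical present for 24 h before reading. Cell-surface uPAR was detected by ELISA; signal change in either direction counted against DMSO.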

[20] = target: Cellular tumor antigen p53 (Homo sapiens) (UniProt P04637); test: ATG_p53_CIS: Attagene CIS-FACTORIAL HepG2 Assay for human p53 Transcription Factor (AID 2282994); conditions: HepG2 p53 cis-element reporter, Attagene mRNA; actives raise or lower the signal
In short: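 Steps: transfect HepG2 with multiplexed cis reporter constructs; dose chemicals 24 h; extract RNA, reverse-transcribe, PCR-amplify reporter sequences; FAM-label, HpaI-digest, resolve fragments by CE. Activity fitted both directions relative to DMSO.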

Measured: AC50

Nuclear respiratory factor 1 (Homo sapiens), sequence (Q16656 whole entry, looked up): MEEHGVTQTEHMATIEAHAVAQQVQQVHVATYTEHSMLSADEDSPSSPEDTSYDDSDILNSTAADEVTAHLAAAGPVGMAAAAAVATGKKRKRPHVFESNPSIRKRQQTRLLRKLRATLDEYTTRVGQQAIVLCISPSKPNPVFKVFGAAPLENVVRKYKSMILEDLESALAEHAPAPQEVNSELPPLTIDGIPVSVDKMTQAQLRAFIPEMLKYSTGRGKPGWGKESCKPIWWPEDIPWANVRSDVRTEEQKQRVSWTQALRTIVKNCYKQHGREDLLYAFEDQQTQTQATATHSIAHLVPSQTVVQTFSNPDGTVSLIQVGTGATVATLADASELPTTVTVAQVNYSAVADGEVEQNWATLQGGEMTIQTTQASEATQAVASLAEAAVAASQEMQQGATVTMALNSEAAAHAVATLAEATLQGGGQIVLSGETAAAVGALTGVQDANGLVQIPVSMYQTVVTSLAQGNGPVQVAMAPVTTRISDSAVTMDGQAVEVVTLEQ
Oxysterols receptor LXR-alpha (Homo sapiens), sequence (Q13133 whole entry, looked up, the tested form may be a part): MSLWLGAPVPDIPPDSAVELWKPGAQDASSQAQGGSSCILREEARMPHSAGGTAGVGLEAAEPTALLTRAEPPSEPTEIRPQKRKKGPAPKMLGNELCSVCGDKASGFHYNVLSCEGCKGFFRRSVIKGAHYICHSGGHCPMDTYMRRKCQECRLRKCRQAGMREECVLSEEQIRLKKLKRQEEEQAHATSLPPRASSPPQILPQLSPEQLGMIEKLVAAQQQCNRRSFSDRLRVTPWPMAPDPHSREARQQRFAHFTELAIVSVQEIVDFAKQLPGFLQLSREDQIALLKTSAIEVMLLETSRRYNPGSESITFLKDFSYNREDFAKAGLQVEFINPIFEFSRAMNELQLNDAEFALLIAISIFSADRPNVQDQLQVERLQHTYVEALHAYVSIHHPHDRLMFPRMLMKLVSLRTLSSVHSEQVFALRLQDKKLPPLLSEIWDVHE
Glucocorticoid receptor (Homo sapiens), sequence (P04150 whole entry, looked up, the tested form may be a part): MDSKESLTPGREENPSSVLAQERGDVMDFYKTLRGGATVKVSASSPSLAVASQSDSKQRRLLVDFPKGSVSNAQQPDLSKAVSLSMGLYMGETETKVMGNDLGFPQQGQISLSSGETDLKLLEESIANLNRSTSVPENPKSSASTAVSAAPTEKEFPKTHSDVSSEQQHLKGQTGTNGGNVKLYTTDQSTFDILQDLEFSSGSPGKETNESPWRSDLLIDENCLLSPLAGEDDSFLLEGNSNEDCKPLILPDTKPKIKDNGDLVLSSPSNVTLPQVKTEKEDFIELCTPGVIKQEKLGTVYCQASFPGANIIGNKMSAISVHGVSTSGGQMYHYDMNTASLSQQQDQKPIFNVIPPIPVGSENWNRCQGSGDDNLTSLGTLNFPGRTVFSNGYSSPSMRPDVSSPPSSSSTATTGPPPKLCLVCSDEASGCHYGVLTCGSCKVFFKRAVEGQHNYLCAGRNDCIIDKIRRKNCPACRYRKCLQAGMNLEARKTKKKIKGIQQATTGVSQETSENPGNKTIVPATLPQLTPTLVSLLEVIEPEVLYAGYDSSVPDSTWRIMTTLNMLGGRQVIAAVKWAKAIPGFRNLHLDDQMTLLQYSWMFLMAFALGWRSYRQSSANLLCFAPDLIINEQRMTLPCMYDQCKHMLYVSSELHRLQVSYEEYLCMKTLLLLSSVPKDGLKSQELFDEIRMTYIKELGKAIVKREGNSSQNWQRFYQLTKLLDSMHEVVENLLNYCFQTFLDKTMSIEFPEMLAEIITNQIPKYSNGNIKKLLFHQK
Oxysterols receptor LXR-beta (Homo sapiens), sequence (P55055 whole entry, looked up, the tested form may be a part): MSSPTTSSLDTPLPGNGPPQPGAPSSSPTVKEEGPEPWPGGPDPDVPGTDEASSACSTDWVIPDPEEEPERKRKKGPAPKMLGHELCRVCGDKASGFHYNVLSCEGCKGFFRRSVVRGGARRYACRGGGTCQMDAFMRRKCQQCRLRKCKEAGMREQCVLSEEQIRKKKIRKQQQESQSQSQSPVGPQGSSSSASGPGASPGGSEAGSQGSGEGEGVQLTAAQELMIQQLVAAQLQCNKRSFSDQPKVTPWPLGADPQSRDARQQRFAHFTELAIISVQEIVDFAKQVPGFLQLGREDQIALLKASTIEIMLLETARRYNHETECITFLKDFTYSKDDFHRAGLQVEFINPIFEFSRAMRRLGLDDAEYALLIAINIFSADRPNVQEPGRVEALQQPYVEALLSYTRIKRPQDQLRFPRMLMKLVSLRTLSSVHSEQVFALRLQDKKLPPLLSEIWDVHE
Transcriptional activator Myb (Homo sapiens), sequence (P10242 whole entry, looked up): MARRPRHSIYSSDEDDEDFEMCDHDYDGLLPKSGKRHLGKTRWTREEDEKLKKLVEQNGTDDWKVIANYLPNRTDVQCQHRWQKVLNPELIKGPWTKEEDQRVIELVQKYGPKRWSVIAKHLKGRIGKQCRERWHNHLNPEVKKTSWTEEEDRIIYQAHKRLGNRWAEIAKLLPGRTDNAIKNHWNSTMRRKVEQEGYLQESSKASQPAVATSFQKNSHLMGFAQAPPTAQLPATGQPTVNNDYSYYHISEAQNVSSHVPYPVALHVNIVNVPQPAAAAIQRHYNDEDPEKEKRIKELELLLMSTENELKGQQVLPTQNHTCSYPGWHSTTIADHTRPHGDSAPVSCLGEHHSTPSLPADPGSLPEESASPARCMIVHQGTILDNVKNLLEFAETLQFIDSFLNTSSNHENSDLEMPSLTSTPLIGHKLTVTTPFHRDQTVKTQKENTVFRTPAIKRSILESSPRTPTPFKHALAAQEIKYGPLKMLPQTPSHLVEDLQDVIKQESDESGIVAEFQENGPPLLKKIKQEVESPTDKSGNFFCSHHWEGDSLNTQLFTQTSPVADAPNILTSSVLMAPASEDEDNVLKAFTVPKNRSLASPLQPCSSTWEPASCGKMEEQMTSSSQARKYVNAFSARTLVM
Hepatocyte nuclear factor 4-alpha (Homo sapiens), sequence (P41235 whole entry, looked up, the tested form may be a part): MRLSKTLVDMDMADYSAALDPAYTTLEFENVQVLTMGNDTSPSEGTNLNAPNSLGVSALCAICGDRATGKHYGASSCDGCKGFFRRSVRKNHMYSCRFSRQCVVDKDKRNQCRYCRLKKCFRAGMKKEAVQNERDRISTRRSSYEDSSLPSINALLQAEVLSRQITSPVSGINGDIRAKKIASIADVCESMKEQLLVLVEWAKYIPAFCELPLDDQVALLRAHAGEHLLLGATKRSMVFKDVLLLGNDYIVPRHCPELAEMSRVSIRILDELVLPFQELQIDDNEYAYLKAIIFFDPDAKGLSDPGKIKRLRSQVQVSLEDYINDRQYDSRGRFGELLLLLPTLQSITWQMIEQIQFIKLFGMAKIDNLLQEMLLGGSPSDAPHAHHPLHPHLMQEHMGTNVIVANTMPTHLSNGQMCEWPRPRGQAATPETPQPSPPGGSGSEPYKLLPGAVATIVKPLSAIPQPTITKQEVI
Bile acid receptor (Homo sapiens), sequence (Q96RI1 whole entry, looked up, the tested form may be a part): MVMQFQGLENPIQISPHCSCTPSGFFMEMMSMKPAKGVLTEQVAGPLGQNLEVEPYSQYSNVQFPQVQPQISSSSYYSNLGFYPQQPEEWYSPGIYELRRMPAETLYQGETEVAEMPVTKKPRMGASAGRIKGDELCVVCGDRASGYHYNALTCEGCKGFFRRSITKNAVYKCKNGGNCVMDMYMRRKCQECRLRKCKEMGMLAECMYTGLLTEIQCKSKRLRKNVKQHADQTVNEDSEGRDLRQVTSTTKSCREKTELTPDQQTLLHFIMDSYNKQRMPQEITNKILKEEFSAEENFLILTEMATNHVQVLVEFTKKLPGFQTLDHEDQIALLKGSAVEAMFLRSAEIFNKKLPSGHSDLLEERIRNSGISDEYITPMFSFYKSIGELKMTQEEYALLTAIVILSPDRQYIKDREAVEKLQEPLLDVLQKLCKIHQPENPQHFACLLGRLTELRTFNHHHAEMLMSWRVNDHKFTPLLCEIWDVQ
Myc proto-oncogene protein (Homo sapiens), sequence (P01106 whole entry, looked up): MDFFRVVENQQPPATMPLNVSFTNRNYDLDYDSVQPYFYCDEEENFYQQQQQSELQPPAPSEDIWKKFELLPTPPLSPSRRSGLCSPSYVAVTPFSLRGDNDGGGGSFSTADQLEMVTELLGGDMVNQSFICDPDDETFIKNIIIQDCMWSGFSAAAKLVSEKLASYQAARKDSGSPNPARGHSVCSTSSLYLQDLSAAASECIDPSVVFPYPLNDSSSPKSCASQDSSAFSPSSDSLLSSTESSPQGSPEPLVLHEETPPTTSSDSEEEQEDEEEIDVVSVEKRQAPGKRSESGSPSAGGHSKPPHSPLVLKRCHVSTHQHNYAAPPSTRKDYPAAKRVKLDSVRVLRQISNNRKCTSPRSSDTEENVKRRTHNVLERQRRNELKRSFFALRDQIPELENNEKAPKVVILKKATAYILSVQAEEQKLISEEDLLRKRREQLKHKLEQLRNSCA
Nuclear receptor subfamily 4 group A member 2 (Homo sapiens), sequence (P43354 whole entry, looked up, the tested form may be a part): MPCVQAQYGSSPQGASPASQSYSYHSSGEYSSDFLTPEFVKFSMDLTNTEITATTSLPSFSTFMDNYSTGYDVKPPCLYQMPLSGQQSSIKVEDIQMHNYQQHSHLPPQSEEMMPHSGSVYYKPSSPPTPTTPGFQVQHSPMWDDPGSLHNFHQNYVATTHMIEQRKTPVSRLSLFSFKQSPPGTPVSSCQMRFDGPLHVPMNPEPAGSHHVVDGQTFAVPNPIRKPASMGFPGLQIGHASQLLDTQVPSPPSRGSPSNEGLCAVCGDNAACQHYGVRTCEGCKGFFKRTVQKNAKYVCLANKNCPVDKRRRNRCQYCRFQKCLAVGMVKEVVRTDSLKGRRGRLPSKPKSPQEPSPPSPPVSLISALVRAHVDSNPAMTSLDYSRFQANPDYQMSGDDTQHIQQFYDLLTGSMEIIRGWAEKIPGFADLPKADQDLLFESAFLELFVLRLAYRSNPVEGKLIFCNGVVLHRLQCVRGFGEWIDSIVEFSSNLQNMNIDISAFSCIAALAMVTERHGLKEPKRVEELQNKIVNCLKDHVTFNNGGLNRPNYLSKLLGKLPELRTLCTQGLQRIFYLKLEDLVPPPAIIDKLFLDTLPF

O=C(O)COc1ccc(Cl)cc1Cl
not listed: [15] | [16] | [17] | [18] | [19] | [20]
inactive: all other assays above

CCN(CC)C(=O)SCc1ccc(Cl)cc1
active: [11] 6.08 µM | [12] 25 µM
not listed: [1] | [4] | [19] | [20]
inactive: all other assays above

O=[N+]([O-])/N=C1\NCCN1Cc1ccc(Cl)nc1
not listed: [1] | [3] | [4] | [18] | [20]
inactive: all other assays above

CCCN(CCOc1c(Cl)cc(Cl)cc1Cl)C(=O)n1ccnc1
inactive: [1] | [15] | [17] | [3] | [4] | [5] | [6] | [7] | [8] | [9] | [10] | [11] | [12] | [13] | [19] | [14]
active: [11] 4.52 µM | [12] 11.1 µM

COc1nn(CSP(=S)(OC)OC)c(=O)s1
active: [11] 23.4 µM | [12] 18 µM
not listed: [1] | [3] | [6] | [19]
inactive: all other assays above

COC(=O)c1ccccc1S(=O)(=O)NC(=O)Nc1nc(C)nc(OC)n1
active: [11] 31.3 µM | [12] 36 µM
inactive: [1] | [16] | [17] | [3] | [4] | [5] | [6] | [7] | [8] | [9] | [10] | [11] | [12] | [13] | [14]
